The results in this text go back to PubChem BioAssay AID652053 (Broad Institute, 2013).

Screen size: about 1,300 compounds; about 930 (72%) were called active.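 How the source made its calls: active means fitted curve reaches 40% activation signal increase at or below the top valid tested concentration in every replicate test; inconclusive means replicate tests disagree in their calls; inactive means all replicate tests inactive, including effects opposite the expected signal rise.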 The set was probably picked from earlier hits. These entries were drawn from the full list. Results with a measured potency or affinity are listed apart.

The experiment can be described thus: miR-122 inhibitors in Huh7 reporter cells, dose response, cell-based, Huh7 psiCHECK-miR122, Renilla luciferase, cherry-pick (AID 652053). Conditions: 48 h; series mostly up to 35 µM.
Turning to `C/C=C/c1ccc([C@H]2[C@@H](CO)N(c3nc(CC)cs3)[C@H]2CNC(C)C)cc1`, the result was inactive. Next, `Cc1cc(C)cc(NC2=NC3(CCCCC3)N=C(N)N2)c1`: “inactive”.

On to `C/C=C/c1ccc([C@H]2[C@H](CO)N(c3nc(CC)cs3)[C@H]2CNC(C)C)cc1`, for which the compound was called inactive. As for `Cc1cc(N/N=C/c2ccc(O)c(C)c2O)nc(-c2ccccc2O)n1`, the compound was called inactive.

In the case of `CCC(=O)Nc1ccc(C(=O)Nc2cccc(C)n2)cc1`, the call was inactive.

On to `C[C@@H]1CN([C@@H](C)CO)C(=O)Cc2cc(NC(=O)Nc3cccc4ccccc34)ccc2O[C@@H]1CN(C)C(=O)NC1CCCCC1`, for which the call was inactive. The entry for `C[C@H](CO)N1C[C@H](C)[C@H](CN(C)C(=O)NC2CCCCC2)Oc2ccc(NC(=O)Nc3cccc4ccccc34)cc2CC1=O` is “inactive”; for `C[C@H](CO)N1C[C@H](C)[C@@H](CN(C)Cc2ccncc2)Oc2ccc(NC(=O)Nc3cccc4ccccc34)cc2CC1=O` it is “inactive”. For the compound `CC(C)NC(=O)Nc1ccc2c(c1)CC(=O)N([C@H](C)CO)C[C@@H](C)[C@@H](CN(C)Cc1ccc(Oc3ccccc3)cc1)O2`, the compound was classed as inactive.

Consider `COc1cccc(C(=O)Nc2cc([N+](=O)[O-])ccc2N2CCN(C)CC2)c1`, for which the outcome was inactive. The entry for `COc1ccc(NC(C)=O)cc1NC(C)C(=O)Nc1cc(C(F)(F)F)ccc1N1CCOCC1` (stereo unspecified) is “inactive”. Take `Cc1nc2ccccc2n1S(=O)(=O)c1ccc(F)cc1`: the compound was called inactive.

As for `CC(C)n1c(/C=C/c2ccccc2)nc2ccccc21`, the compound was classed as inactive. Next, `COc1ccc(S(=O)(=O)Nc2ccc3c(c2)COC3=O)cc1OC`: “inactive”; `CC(=O)N1[C@H](CO)[C@H](c2ccc(C3=CCCCC3)cc2)[C@@H]1CNC(=O)CN(C)C`: “inactive”. Next, `Cc1ccc(C)c(CSc2nnc(-c3cccnc3)o2)c1`: “inactive”; `COc1ccc(OC)c(Nc2cc(C)nc3nc(C)nn23)c1`: “inactive”. Next, `Cc1cc(OCC(O)CN2CCOCC2)cc(C)c1Cl` (stereo unspecified): “inactive”; `O=C(Nc1cccc([N+](=O)[O-])c1)c1ccc(CSc2ccccc2)cc1`: “inactive”; `Fc1ccc(-n2nnc(-c3nccs3)n2)cc1`: “inactive”.

`CCc1nc2sc3c(c2c(=O)n1NC(=O)CCl)CCCC3`: the outcome was inactive. The entry for `COc1ccc(CN(C)C[C@@H]2OCCCC[C@@H](C)Oc3ccc(NC(=O)c4ccccc4)cc3C(=O)N([C@H](C)CO)C[C@@H]2C)cc1` is “inactive”; for `COc1cccc(N2CCN(C(=S)Nc3cccc(C)c3)CC2)c1` it is “inactive”; for `C/C=C/c1ccc([C@@H]2[C@@H](CO)N(c3nc(CC)cs3)[C@@H]2CNC(C)C)cc1` it is “inactive”. The entry for `COc1ccc(CNC(=O)C(c2ccco2)N(C(=O)c2csnn2)c2cccc(C)c2C)cc1` (stereo unspecified) is “inactive”; for `COc1cc(C(=S)N2CCOCC2)cc(OC)c1OC(=O)c1ccc(F)cc1` it is “inactive”.

In the case of `O=C(Oc1ccc(C(=S)N2CCOCC2)cc1)c1ccc(F)cc1`, the compound was called inactive. For `O=C(Oc1ccc(C(=S)N2CCOCC2)cc1)c1ccccc1F`, the compound was called inactive. For `O=C(Oc1ccc(C(=S)N2CCOCC2)cc1)c1ccccc1`, the outcome was inactive. Next, `CCOC(=O)c1ccc(NS(=O)(=O)c2ccc3[nH]c(=O)[nH]c3c2)cc1`: “inactive”. Next, `CCCNC(=O)NC[C@@H]1[C@H](c2ccc(C3=CCCC3)cc2)[C@H](CO)N1C(=O)CC`: “inactive”. As to `CCC(=O)N1[C@H](CNC(=O)CN(C)C)[C@@H](c2ccc(C3=CCCC3)cc2)[C@@H]1CO`, the compound was called inactive. The entry for `CCCNC(=O)NC[C@H]1[C@@H](c2ccc(C3=CCCC3)cc2)[C@@H](CO)N1C(C)=O` is “inactive”. Turning to `CC(=O)N1[C@H](CO)[C@@H](c2ccc(C3=CCCCC3)cc2)[C@@H]1CNC(=O)CN(C)C`, the outcome was inactive. Next, `CCCNC(=O)NC[C@H]1[C@@H](c2ccc(C3=CCCC3)cc2)[C@H](CO)N1C(=O)CC`: “inactive”; `CCCNC(=O)NC[C@H]1[C@H](c2ccc(C3=CCCC3)cc2)[C@@H](CO)N1C(=O)CC`: “inactive”. Consider `CCCNC(=O)NC[C@@H]1[C@H](c2ccc(C3=CCCC3)cc2)[C@@H](CO)N1C(=O)CC`, for which the result was inactive. Next, `CCCNC(=O)NC[C@H]1[C@H](c2ccc(C3=CCCC3)cc2)[C@H](CO)N1C(=O)CC`: “inactive”; `CN(C)Cc1cccc(-c2ccccc2)c1O`: “inactive”; `O=S(=O)(Nc1ccncc1)c1ccc(Cl)cc1`: “inactive”. Next, `COc1cc(OC)c2c(-c3cccc(-c4ccc(N(C)C)cc4)c3)cc(=O)oc2c1`: “inactive”; `COc1cc(OC)c2c(-c3cccc(-c4ccc(O)cc4)c3)cc(=O)oc2c1`: “inactive”; `COc1ccc(-c2cccc(-c3cc(=O)oc4cc(OC)cc(OC)c34)c2)cc1`: “inactive”. The entry for `Cc1cc(C(=O)N2CCc3ccccc32)n(-c2ccccc2)n1` is “inactive”; for `C/C(=N\NC(=O)c1cc(-c2cccs2)nc2ccccc12)c1ccccn1` it is “inactive”; for `CC(C)n1cc(NC(=O)c2cc(-c3ccccc3)on2)cn1` it is “inactive”.

`O=C(C[C@@H]1CC[C@H]2[C@@H](COC[C@@H](O)CN2C(=O)C2CCCC2)O1)NCc1ccncc1`: the result was inactive. Next, `O=C(COc1ccccc1F)c1ccc(O)cc1O`: “inactive”; `COc1ccccc1N1CCN(S(=O)(=O)c2ccc(F)cc2)CC1`: “inactive”; `Cc1c(C(=O)N(C)CCC#N)oc2ccc(S(=O)(=O)N3CCOCC3)cc12`: “inactive”.

With `COc1ccc(NC(=O)N(C)C[C@H]2Oc3ccc(NC(=O)Nc4ccc(C(F)(F)F)cc4)cc3CC(=O)N([C@H](C)CO)C[C@H]2C)cc1`, the compound was called inactive. The entry for `COc1ccc(NC(=O)N(C)C[C@@H]2Oc3ccc(NC(=O)Nc4ccc(C(F)(F)F)cc4)cc3CC(=O)N([C@H](C)CO)C[C@@H]2C)cc1` is “inactive”; for `COc1ccc(NC(=O)N(C)C[C@H]2Oc3ccc(NC(=O)Nc4ccc(C(F)(F)F)cc4)cc3CC(=O)N([C@@H](C)CO)C[C@H]2C)cc1` it is “inactive”. Next, `C[C@@H]1CN([C@@H](C)CO)C(=O)c2cc(NC(=O)CCC(F)(F)F)ccc2O[C@@H]1CN(C)C(=O)Nc1ccc2c(c1)OCO2`: “inactive”; `COc1ccc(NC(=O)N(C)C[C@H]2Oc3ccc(NC(=O)Nc4ccc(C(F)(F)F)cc4)cc3CC(=O)N([C@H](C)CO)C[C@@H]2C)cc1`: “inactive”. Next, `COc1ccc(NC(=O)N(C)C[C@@H]2Oc3ccc(NC(=O)Nc4ccc(C(F)(F)F)cc4)cc3CC(=O)N([C@@H](C)CO)C[C@H]2C)cc1`: “inactive”.
